Screening results: PubChem, several laboratories
CYP2C9 inh = inhibitors of human CYP2C9. inhibition, % at 5 µM. actives 20% (n = 96,000). CYP2C9 Supersomes, luciferin-H conversion, luminescence;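 active = blocking of liver enzyme CYP2C9 beyond about 50% at 5 µM, limit read from the data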
sEH inh = inhibitors of human soluble epoxide hydrolase; P34913; recombinant human sEH enzymatic activity assay; inhibition, % at 2 µM; actives 0.34% (n = 91,000); in the data active = inhibition above about 80%
CYP2C9 act = CYP2C9 (human) activation. activation factor at 5 µM. actives 1.4% (n = 96,000). recombinant CYP2C9, luciferin-H conversion, luminescence; hits give high values; factor 1 = untreated enzyme, 0 = blocked. P11712;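 active = activation factor of 2 or more for CYP2C9 at a 5 µM dose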;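 note: 0 = sulfaphenazole-blocked wells and 1 = vehicle-only wells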
sEH activator = activators of human soluble epoxide hydrolase. actives 0.04% (n = 91,000). activation, % at 2 µM. P34913. purified human sEH enzymatic activity, activator screen; in the data active = activation above about 37%
CYP2C19 activ = cytochrome P450 2C19 (human) activation | P33261 | recombinant CYP2C19, luciferin-H EGE luminescence; hits give high values; 0 = fully inhibited enzyme, 1 = untreated enzyme | activation factor at 5 µM | 96,000 tested, under 10 active | AID 1025;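 active = activation factor of at least 2 at 5 µM in the primary screen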;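 note: 0 = wells with 2.5 mM tranylcypromine and 1 = vehicle-only wells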
Target sequence (P33261 whole entry, looked up): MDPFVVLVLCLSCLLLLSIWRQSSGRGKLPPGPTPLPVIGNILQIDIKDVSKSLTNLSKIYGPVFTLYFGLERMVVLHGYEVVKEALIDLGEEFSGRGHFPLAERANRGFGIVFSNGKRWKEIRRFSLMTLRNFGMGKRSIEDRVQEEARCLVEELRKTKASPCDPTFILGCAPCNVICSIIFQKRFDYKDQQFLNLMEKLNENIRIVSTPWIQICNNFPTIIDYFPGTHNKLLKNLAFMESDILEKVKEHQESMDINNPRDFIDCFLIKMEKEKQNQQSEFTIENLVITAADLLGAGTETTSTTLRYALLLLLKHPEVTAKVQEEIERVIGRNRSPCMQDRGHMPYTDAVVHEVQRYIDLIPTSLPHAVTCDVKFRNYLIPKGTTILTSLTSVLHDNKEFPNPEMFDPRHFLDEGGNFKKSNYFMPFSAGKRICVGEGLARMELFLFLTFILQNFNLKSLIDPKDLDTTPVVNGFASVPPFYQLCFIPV
CYP2C19 inh = inhibitors of human CYP2C19; P33261; CYP2C19 Supersomes, luciferin-H EGE luminescence, 30 min; inhibition, % at 5 µM; actives 21% (n = 96,000); AID 778;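 active = CYP2C19 inhibition above a set limit at 5 µM in the primary screen, cut at about 50% in these data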;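 note: plate controls were negative control wells for no effect and 2.5 mM tranylcypromine positive control for full effect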
Numbers without * were called inactive; x = not tested or not shown. In the library only some 27% were active in any assay of this set; here they are far more common.

SMILES	CYP2C9 inh	sEH inh	CYP2C9 act	sEH activator	CYP2C19 activ	CYP2C19 inh
CCOc1ccc(OCC)c(S(=O)(=O)NCc2cccnc2)c1	x	-5	x	3	x	x
CC(Sc1ccsc1[N+](=O)[O-])C(=O)NCCc1ccc(Cl)cc1 (stereo not given)	70*	-2	0.3	1	0.4	57*
Cc1ccc(CNC(=O)c2ccc(CNc3c(N4CCCC4)c(=O)c3=O)cc2)cc1	51*	-4	0.5	2	0.2	80*
CCCCCCc1nnc(N)s1	28	-5	0.7	1	0.7	25
COc1ccc(C2N(c3cccc(Cl)c3)C(=O)C3CCCN32)cc1 (stereo not given)	66*	-4	0.3	1	0.5	47
COc1ccc(OC)c(S(=O)(=O)Nc2ccccc2C(F)(F)F)c1	x	-17	x	15	x	x
Cc1ccc2c(c1)nnn2C1CCN(C(=O)c2cccs2)CC1	72*	-8	0.3	7	0.3	67*
O=C(NC1CC2CCC(C1)N2C(=O)NCc1ccccc1)C1CC1 (stereo not given)	-15	1	1.1	1	1.1	-10
C/C(CCc1ccc2c(c1)OCO2)=N\N=C1\NC(=O)CC(C(=O)Nc2ccccc2)S1 (stereo not given)	68*	-1	0.3	1	0.8	22
Cc1cc(S(=O)(=O)Nc2cccc(O)c2)c(C)s1	30	-8	0.7	8	0.1	92*
CC(C)Oc1ccc(C(=O)N(Cc2ccco2)C2CCS(=O)(=O)C2)cc1 (stereo not given)	-1	-12	1	11	0.9	7
CCn1c(SCC(=O)NCc2ccccc2)nnc1-c1ccccc1O	52*	0	0.5	4	0.4	57*
O=C(C1CCCN(c2ncccn2)C1)N1CCc2ccccc21 (stereo not given)	72*	1	0.3	-1	0.2	84*
O=C1OC(Nc2ccc(Br)cn2)c2ccccc21 (stereo not given)	6	4	0.9	-1	1	1
COCC(=O)Nc1ccccc1C#N	-5	10	1	-8	1	4
CSCCC(NS(=O)(=O)c1ccc(Cl)cc1)C(=O)OCC(=O)NC1CCCCC1 (stereo not given)	28	22	0.7	-23	0.9	5
CCOC(=O)C1=C(C)C(c2ccccc2OC)NC(=O)N1 (stereo not given)	-3	1	1	1	1	4
COC(=O)C1=C(N)Oc2cc(C)n(Cc3cccnc3)c(=O)c2C1c1ccc(OC)c(OC)c1 (stereo not given)	48	-13	0.5	13	0.5	46
CSc1ccc(S(=O)(=O)Nc2ccc(F)cc2)cc1	92*	10	0.1	-6	0	100*
COc1ccccc1-c1nn2c(C(F)(F)F)nnc2s1	16	-5	0.8	6	0.8	20
O=C(Cn1c(=O)n(-c2ccc(F)cc2)c(=O)c2sccc21)N1CCCC1	-14	-2	1.1	0	1.1	-6
O=c1[nH]c2c(s1)C=Nc1ccccc1N2	-14	x	1.1	x	1.1	-13
CCC(C)(C)n1nnnc1C(c1cc2cc3c(cc2[nH]c1=O)OCO3)N1CCN(C)CC1 (stereo not given)	12	-11	0.9	10	1	0
Cc1ccc(C(=O)N2c3ccc(F)cc3CCC2C)o1 (stereo not given)	27	x	0.7	x	0.5	53*
CCOc1ccc(N(C(C)C(=O)Nc2ccc(OC)cc2)S(C)(=O)=O)cc1 (stereo not given)	72*	-11	0.3	10	0.3	74*
SMILES	CYP2C9 inh	sEH inh	CYP2C9 act	sEH activator	CYP2C19 activ	CYP2C19 inh
CC1(C)CC(=O)C2=C(C1)OC(N)=C(C#N)C2CCc1ccccc1 (stereo not given)	x	-6	x	6	x	x
O=C(OCC#CCSc1nnc(-c2ccncc2)o1)c1cccs1	78*	-1	0.2	0	0.2	79*
Cc1cccc(NS(=O)(=O)c2c(C)n[nH]c2C)c1	79*	-9	0.2	6	0.3	68*
CN(C)C(=O)c1ccc(COc2ccccc2Br)o1	26	9	0.7	-4	0.2	83*
Cc1cc(Cl)c(S(=O)(=O)N2CCN(c3ccccc3)CC2)cc1OCC(N)=O	x	-4	x	4	x	x
COCc1cc(C)nc2sc(C(=O)OC(C)C)c(N)c12	72*	-3	0.3	5	0.2	85*
Cc1cc(C)c(C#N)c(SCC(=O)Nc2nnc(-c3ccccc3)s2)n1	18	11	0.8	-13	0.9	10
CC(=O)NCCNC(=O)CCNC(=O)c1ccc(Cl)cc1	6	-10	0.9	13	0.9	8
CCCC(c1nnnn1CCc1ccccc1)N1CCN(C(=O)c2ccco2)CC1 (stereo not given)	24	8	0.8	-8	0.9	14
O=C(Nc1ccc(F)cc1)c1cc(S(=O)(=O)Nc2ccc(F)cc2)cs1	90*	8	0.1	-6	0.2	77*
O=C1N/C(=N\N=C\c2ccccn2)SC1Cc1cccc(SC(F)F)c1 (stereo not given)	-47	4	1.5	-4	0.9	8
O=C(NC1CCCC1)c1ccc(CS(=O)(=O)c2ccc(Br)cc2)o1	86*	-1	0.1	3	0.9	10
O=C(CSc1nnc(-c2ccco2)n1Cc1ccccc1)c1ccccc1	87*	-4	0.1	3	0.1	93*
CC(C)(C)c1ccc(S(=O)(=O)CCc2ccccn2)cc1	20	-5	0.8	7	0.3	68*
CC(C)C1CC(O)(C2(O)CCCCC2)ON1 (stereo not given)	-7	x	1.1	x	1.1	-13
Cc1nn(-c2nc3ccccc3n2Cc2ccccc2)c2c1C(=O)CC(C)(C)C2	66*	7	0.3	-6	0.5	53*
CC1CCCC(C(=O)O)N1C(=O)CCSSCCC(=O)N1C(C)CCCC1C(=O)O (stereo not given)	-14	-1	1.1	-2	1.1	-12
Cc1cccc(OCC(=O)Nc2cccc(-c3nnc(-c4ccccc4)o3)c2)c1C	90*	10	0.1	-8	0.3	74*
CC1CN(S(=O)(=O)c2ccc(NC(=O)c3ccco3)cc2)CC(C)O1 (stereo not given)	50	37	0.5	-36	0.8	18
O=c1[nH]ncc2c3ccccc3n(Cc3ccc(F)cc3)c12	72*	-3	0.3	3	0.5	46
Cc1ccc(Nc2nc(-c3c(C)nc4ncccn34)cs2)cc1	-103	8	2*	-6	0.8	19
CCNC(=O)CN(c1ccc(Cl)cc1)S(=O)(=O)c1ccccc1	63*	-11	0.4	9	0	96*
COC(=O)C(C)(C(=O)OC)c1ccc([N+](=O)[O-])cn1	-5	1	1	2	0.9	6
O=C(Cc1c(C(=O)O)[nH]c2ccccc12)NCCN1CCN(c2ccccc2F)CC1	8	x	0.9	x	1	4
CCCCCNC(=O)c1ccccc1SC	-29	4	1.3	-6	0.4	59*
